PubChem BioAssay AID1159580 (chemical genetic matrix, 2015)
Out of some 5,500 compounds screened, about 2,000 (36%) were called active. About 18% were inconclusive and are not listed. Cut-off read from the data, not from the text of the source: active = normalized growth mostly below about 0.91 (no sharp cut-off); inconclusive = no clear call, values can overlap the other calls; inactive = mostly above about 0.92. This is one part of the list.

Assay: chemical genetic growth profiling, strain panel (AID 1159580);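 note: tested at 20 µM; growth read once vehicle control cultures reached saturation at 30 °C; 1 = growth at the plate median or of vehicle wells; lower values mean less growth of the strain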
Conditions: growth OD

Measured: normalized growth

COc1cc(S(C)=O)ccc1-c1nc2ncccc2[nH]1 (centres undefined)
inactive: S. cerevisiae deletion strains, locus YJR043C, strain POL32, active compounds read low 1 | S. cerevisiae deletion strains, locus YJR075W, strain HOC1, active compounds read low 0.983 | S. cerevisiae deletion strains, locus YKL009W, strain mrt4, active compounds read low 1 | S. cerevisiae deletion strains, locus YKL068W, active compounds read low 0.991 | S. cerevisiae deletion strains, locus YKL085W, strain MDH1 (second series), active compounds read low 1 | S. cerevisiae deletion strains, locus YKL085W, strain MDH1, active compounds read low 1 | S. cerevisiae deletion strains, locus YKL160W, strain elf1, active compounds read low 0.947 | S. cerevisiae deletion strains, locus YKL190W, strain CNB1, active compounds read low 0.991 | S. cerevisiae deletion strains, locus YKR001C, strain vps1, active compounds read low 0.986 | S. cerevisiae deletion strains, locus YKR026C, strain gcn3, active compounds read low 0.98 | S. cerevisiae deletion strains, locus YKR091W, strain srl3, active compounds read low 0.959 | S. cerevisiae deletion strains, locus YLL001W, strain dnm1, active compounds read low 0.919 | S. cerevisiae deletion strains, locus YLL026W, active compounds read low 0.962 | S. cerevisiae deletion strains, locus YLL041C, strain sdh2, active compounds read low 0.97 | S. cerevisiae deletion strains, locus YLR027C, strain aat2, active compounds read low 0.98 | S. cerevisiae deletion strains, locus YLR039C, strain RIC1, active compounds read low 1.03 | S. cerevisiae deletion strains, locus YLR058C, strain SHM2, active compounds read low 0.993 | S. cerevisiae deletion strains, locus YLR102C, strain apc9, active compounds read low 0.999 | S. cerevisiae deletion strains, locus YLR221C, strain rsa3, active compounds read low 1.01 | S. cerevisiae deletion strains, locus YLR258W, strain gsy2, active compounds read low 0.93 | S. cerevisiae deletion strains, locus YLR262C, strain YPT6 (second series), active compounds read low 0.987 | S. cerevisiae deletion strains, locus YLR262C, strain YPT6, active compounds read low 0.994 | S. cerevisiae deletion strains, locus YLR268W, strain sec22, active compounds read low 0.999 | S. cerevisiae deletion strains, locus YLR320W, strain mms22, active compounds read low 0.995 | S. cerevisiae deletion strains, locus YLR330W, strain CHS5, active compounds read low 0.988 | S. cerevisiae deletion strains, locus YLR342W, strain FKS1 (second series), active compounds read low 1 | S. cerevisiae deletion strains, locus YLR342W, strain FKS1, active compounds read low 0.969 | S. cerevisiae deletion strains, locus YLR357W, strain rsc2, active compounds read low 0.915 | S. cerevisiae deletion strains, locus YLR370C, strain arc18, active compounds read low 0.974 | S. cerevisiae deletion strains, locus YLR371W, strain rom2, active compounds read low 0.991 | S. cerevisiae deletion strains, locus YLR384C, strain iki3, active compounds read low 0.961 | S. cerevisiae deletion strains, locus YLR418C, strain cdc73, active compounds read low 1.04 | S. cerevisiae deletion strains, locus YML016C, strain PPZ1, active compounds read low 1 | S. cerevisiae deletion strains, locus YML032C, strain rad52, active compounds read low 0.989 | S. cerevisiae deletion strains, locus YML120C, strain ndi1, active compounds read low 0.971 | S. cerevisiae deletion strains, locus YML124C, strain tub3, active compounds read low 0.993 | S. cerevisiae deletion strains, locus YMR058W, strain fet3, active compounds read low 0.982 | S. cerevisiae deletion strains, locus YMR078C, strain ctf18, active compounds read low 0.989 | S. cerevisiae deletion strains, locus YMR125W, strain sto1, active compounds read low 0.927 | S. cerevisiae deletion strains, locus YMR129W, active compounds read low 0.979 | S. cerevisiae deletion strains, locus YMR205C, strain PFK2, active compounds read low 0.93 | S. cerevisiae deletion strains, locus YMR223W, strain ubp8, active compounds read low 0.998 | S. cerevisiae deletion strains, locus YMR231W, strain pep5, active compounds read low 0.99 | S. cerevisiae deletion strains, locus YMR263W, strain SAP30, active compounds read low 0.975 | S. cerevisiae deletion strains, locus YMR307W, strain GAS1, active compounds read low 1.03 | S. cerevisiae deletion strains, locus YNL067W, strain RPL9B, active compounds read low 1.01 | S. cerevisiae deletion strains, locus YNL071W, strain lat1, active compounds read low 0.97 | S. cerevisiae deletion strains, locus YNL128W, strain TEP1, active compounds read low 0.997 | S. cerevisiae deletion strains, locus YNL153C, strain GIM3, active compounds read low 0.999 | S. cerevisiae deletion strains, locus YNL209W, strain ssb2, active compounds read low 0.98 | S. cerevisiae deletion strains, locus YNL233W, strain BNI4, active compounds read low 0.995 | S. cerevisiae deletion strains, locus YNL248C, strain rpa49, active compounds read low 0.967 | S. cerevisiae deletion strains, locus YNL250W, strain rad50, active compounds read low 0.991 | S. cerevisiae deletion strains, locus YNL271C, strain bni1, active compounds read low 0.997 | S. cerevisiae deletion strains, locus YNL298W, strain CLA4, active compounds read low 0.971 | S. cerevisiae deletion strains, locus YNL307C, strain MCK1, active compounds read low 1 | S. cerevisiae deletion strains, locus YNL322C, strain KRE1 (second series), active compounds read low 0.938 | S. cerevisiae deletion strains, locus YNL322C, strain KRE1, active compounds read low 0.998 | S. cerevisiae deletion strains, locus YNR049C, strain mso1, active compounds read low 0.966 | S. cerevisiae deletion strains, locus YNR052C, strain pop2, active compounds read low 0.976 | S. cerevisiae deletion strains, locus YOL006C, strain TOP1, active compounds read low 1.04 | S. cerevisiae deletion strains, locus YOL012C, strain htz1 1.02 | S. cerevisiae deletion strains, locus YOL147C, strain pex11, active compounds read low 0.982 | S. cerevisiae deletion strains, locus YOR001W, strain rrp6, active compounds read low 1.01 | S. cerevisiae deletion strains, locus YOR061W, strain CKA2, active compounds read low 1.01 | S. cerevisiae deletion strains, locus YOR069W, strain VPS5, active compounds read low 1 | S. cerevisiae deletion strains, locus YOR070C, strain gyp1, active compounds read low 0.993 | S. cerevisiae deletion strains, locus YOR080W, strain dia2, active compounds read low 0.982 | S. cerevisiae deletion strains, locus YOR083W, strain WHI5, active compounds read low 0.936 | S. cerevisiae deletion strains, locus YOR106W, strain vam3, active compounds read low 0.91 | S. cerevisiae deletion strains, locus YOR136W, strain idh2, active compounds read low 0.986 | S. cerevisiae deletion strains, locus YOR144C, strain elg1, active compounds read low 0.99 | S. cerevisiae deletion strains, locus YOR184W, strain ser1, active compounds read low 0.998 | S. cerevisiae deletion strains, locus YOR265W, strain rbl2, active compounds read low 0.967 | S. cerevisiae deletion strains, locus YOR270C, strain vph1, active compounds read low 0.974 | S. cerevisiae deletion strains, locus YOR290C, strain snf2, active compounds read low 0.951 | S. cerevisiae deletion strains, locus YOR316C, strain cot1, active compounds read low 0.991 | S. cerevisiae deletion strains, locus YPL051W, strain arl3, active compounds read low 0.943 | S. cerevisiae deletion strains, locus YPL055C, strain LGE1, active compounds read low 0.925 | S. cerevisiae deletion strains, locus YPL078C, strain atp4, active compounds read low 0.94 | S. cerevisiae deletion strains, locus YPL106C, strain sse1, active compounds read low 0.947 | S. cerevisiae deletion strains, locus YPL240C, strain hsp82, active compounds read low 0.985 | S. cerevisiae deletion strains, locus YPL241C, strain CIN2, active compounds read low 0.992 | S. cerevisiae deletion strains, locus YPR119W, strain clb2, active compounds read low 0.988 | S. cerevisiae deletion strains, locus YPR141C, strain kar3, active compounds read low 0.999 | S. cerevisiae deletion strains, locus YPR163C, strain tif3, active compounds read low 0.982 | S. cerevisiae deletion strains, locus YPR167C, strain met16, active compounds read low 0.999 | S. cerevisiae deletion strains, strain wtn01, active compounds read low 0.975 | S. cerevisiae strains, strain wild type, active compounds read low 1
